Whole data set: some 68,000 sequences, median “fluorescence intensity (a.u.)” near 9,100, cut for the highest 2% near 16,000. The list comes from a sample in which the highest values are over-represented; it also holds similar and randomly drawn sequences.

OsWRKY34, sequence (Q0JBA9 entry or part of it): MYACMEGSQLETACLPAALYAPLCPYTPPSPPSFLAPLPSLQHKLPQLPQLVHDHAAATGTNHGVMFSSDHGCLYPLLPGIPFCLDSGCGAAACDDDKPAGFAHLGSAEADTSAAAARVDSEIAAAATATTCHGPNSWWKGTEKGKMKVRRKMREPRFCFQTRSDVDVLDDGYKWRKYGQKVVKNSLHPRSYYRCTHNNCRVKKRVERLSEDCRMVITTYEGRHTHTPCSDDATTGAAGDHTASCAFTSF

In the experiment the target is OsWRKY34 (Oryza sativa, UniProt Q0JBA9 1-250). Description: protein-binding microarray (RPBM); PBS, 2% BSA, 51.3 ng/ul salmon testes DNA, 50 uM zinc acetate, 200 nM TF, 25 C, 1 h; high values mean tight binding. The note with it: protein: recombinant; tags: N-terminal polyhistidine and DsRed monomer fusion (pET32a); label: CyDye5-dUTP incorporated in the synthesized complementary strand; 3' TTTTT single-stranded linker to array surface; dsDNA, one strand shown. An outline of the steps:
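Using Ni–NTA, transcription factors fused N-terminally to polyhistidine and DsRed were purified after expression in E. coli BL21-CodonPlus. These were incubated at 200 nM with a blocked, double-stranded custom Agilent array for 1 h at 25 °C in a buffer containing 50 µM zinc acetate, and the array was washed. The binding signal is per-feature fluorescence intensity (arbitrary units) on an Axon 4000B scanner.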
As for “GATCATCTGTTCCACCCGCCACCCGCCACCCGCCACAATCCGGAGTCACCTAGTGCAG”, the binding signal is 13200 fluorescence intensity (a.u.). For the sequence “TGTGGATGGCGTGGATAAGTTGACAGTTGAAAATACAAAACGGAGTCACCTAGTGCAG”, the binding signal is 9130 fluorescence intensity (a.u.).

“CCTAAATGGTTTTGCTTGGACACTTCTGGTTACCTTGCATCGGAGTCACCTAGTGCAG”: the binding signal was 11900 fluorescence intensity (a.u.). As for “GGGCCCCAGTCAGGGTGCGGGGCCACGGAGGGGTCGGGGACGGAGTCACCTAGTGCAG”, the figure is 9260 fluorescence intensity (a.u.).

Turning to “GGTATTGTTGATACTTTCAGTTTTCGCATTTGTTCGCTTCCGGAGTCACCTAGTGCAG”, the binding signal is 9230 fluorescence intensity (a.u.). Regarding “TGGTCGGGTGTTTTTGTGATTGATGGTTTTGGTAGACGGGCGGAGTCACCTAGTGCAG”, the binding signal is 11200 fluorescence intensity (a.u.).

Consider “ACACTCTCGCCGTCGCCGCCTCCTCGCCTCCGCTTACTCCCGGAGTCACCTAGTGCAG”, for which the binding signal is 16700 fluorescence intensity (a.u.).

Regarding “AAGGGTTATCGACCTACGCCTGCTGGCCCTTTTCGGCTTTCGGAGTCACCTAGTGCAG”, the binding signal was 9300 fluorescence intensity (a.u.). For the sequence “GTACGTACAACATTGTGTATCTGTTTTGTAAGTTATTAACCGGAGTCACCTAGTGCAG”, the binding signal is 9710 fluorescence intensity (a.u.). Next, “GGCGAGTGGCGGATTTGTTTTTGGTTTGTTTTTGAGTTTGCGGAGTCACCTAGTGCAG”: 9060 fluorescence intensity (a.u.); “CGGGCTCTGGTTTTACCGAATAAATGCTCTGGGCCTAATACGGAGTCACCTAGTGCAG”: 8020 fluorescence intensity (a.u.); “TGTACAGTTGGTTCTTTTCTTTTTTTTTTTCAGTTGAGTCCGGAGTCACCTAGTGCAG”: 9330 fluorescence intensity (a.u.). Next, “GTGTGTTGTTGTTCTTGTTTTGGTTCTTTTCTAGTAGTATCGGAGTCACCTAGTGCAG”: 8750 fluorescence intensity (a.u.); “ATCGTCCTCTGCACCTGCACACATCATCACTGGGACAACCCGGAGTCACCTAGTGCAG”: 8140 fluorescence intensity (a.u.).

With “TGTCCGCCACGCTCTCGCCATCTGCCTGTACCACTAATCTCGGAGTCACCTAGTGCAG”, the binding signal is 22500 fluorescence intensity (a.u.). Next, “TTTTCTTTCTTTTTCTTTTTTTTTATCGTTTTGTTCTTCTCGGAGTCACCTAGTGCAG”: 10500 fluorescence intensity (a.u.); “TGGTGTTGTCGGTGTGTGGGTGGTGATATACTTTTTTTTTCGGAGTCACCTAGTGCAG”: 11600 fluorescence intensity (a.u.); “TCATACATGTGATCACTCACTCACTCTCACACACACTCTCCGGAGTCACCTAGTGCAG”: 10100 fluorescence intensity (a.u.). Consider “TGGGTTTTATTTTCCCATTCTTTCGAGCTATTTTGACGGACGGAGTCACCTAGTGCAG”, for which the binding signal is 8220 fluorescence intensity (a.u.).

As to “TCTATATTGCTATTTTCATTTTAAAACTATTTCTTGCCACCGGAGTCACCTAGTGCAG”, the binding signal is 10300 fluorescence intensity (a.u.).

Regarding “GGCGTGGGGAGGCGGAGGGAGGGAGGGGAGCGGCTGCGCACGGAGTCACCTAGTGCAG”, the binding signal was 17700 fluorescence intensity (a.u.).

For “AATACATTTTACCTCGATTGTTATTAGCATATTTTTTTTGCGGAGTCACCTAGTGCAG”, the binding signal is 8890 fluorescence intensity (a.u.).

Consider “TTTGGGGATTTCTTTCTTATTTTTCTTTCCCTTTTTTTCCCGGAGTCACCTAGTGCAG”, for which the binding signal was 10900 fluorescence intensity (a.u.). For the sequence “ATGTTTTAATTTTGGGCTTCTTTTTGTTTTGGGCTTTTATCGGAGTCACCTAGTGCAG”, the binding signal was 24300 fluorescence intensity (a.u.). Next, “AGTTTTGGGGTGAATTCAATTGAGGTTGCTACAGTTTAATCGGAGTCACCTAGTGCAG”: 8760 fluorescence intensity (a.u.); “AGGAGTGTCTGGTTGGTTTCCGGGGTGTGTTGGGTGACTCCGGAGTCACCTAGTGCAG”: 29500 fluorescence intensity (a.u.); “AGGCCTCCACGGCTCCACCTCCTTCCGCTTTCGCCTATCCCGGAGTCACCTAGTGCAG”: 10000 fluorescence intensity (a.u.). Next, “TTTTGCGCGGATGGCCCTTTACTTTTCCCCTCTTGTCCTCCGGAGTCACCTAGTGCAG”: 10400 fluorescence intensity (a.u.). As for “TAGGCTATCTTTTGAAGGGAGGGGTTTTTTCATCACCTATCGGAGTCACCTAGTGCAG”, the figure is 17000 fluorescence intensity (a.u.); as for “TGTGTTGGTGATGTCGATGTGTGGGTGGTGGTTTTTTTTTCGGAGTCACCTAGTGCAG”, 13800 fluorescence intensity (a.u.); as for “GCCTTGTCTATTGCCTCAGAAGTTGGTTACCCTGTTGTTGCGGAGTCACCTAGTGCAG”, 8150 fluorescence intensity (a.u.).

With “AGTTGGCTATAATATATTTCTTCTCTCTCTATCTCTCATTCGGAGTCACCTAGTGCAG”, the binding signal was 17700 fluorescence intensity (a.u.). “ATTCCGTTAGCATTTGTCCTGCCATGGCCTATTCTGCCAGCGGAGTCACCTAGTGCAG”: the binding signal is 10400 fluorescence intensity (a.u.). As for “TTACACTTTCTCCTCCATCATGCGCTCATGGCCATCCATTCGGAGTCACCTAGTGCAG”, the figure is 8320 fluorescence intensity (a.u.). Next, “CGGGGCCCAACGAGGTGGCGCCGTGGCTGGTGGGGCGGGTCGGAGTCACCTAGTGCAG”: 9270 fluorescence intensity (a.u.); “CCCACCAGGCCACCAAACTCTCTCGGGCCGAAACGGTCAACGGAGTCACCTAGTGCAG”: 8380 fluorescence intensity (a.u.); “GGGTGTGTGCGCATGTGTGTTTGTCGTGTATTAAAAAAAACGGAGTCACCTAGTGCAG”: 9130 fluorescence intensity (a.u.).

In the case of “ACCGGTGGCTTTGTTTGGTTCCACGGTCTTCAGGTTGGGACGGAGTCACCTAGTGCAG”, the binding signal is 8130 fluorescence intensity (a.u.).

For the sequence “TTCTTCCCAGCCAGTGTTCCTAGTATCCATTCTCTCTCAACGGAGTCACCTAGTGCAG”, the binding signal was 9850 fluorescence intensity (a.u.). As for “TTTGGTTGCTTGCCTTCTTTATCGGCAAAATTTGCTATAGCGGAGTCACCTAGTGCAG”, the figure is 8970 fluorescence intensity (a.u.); as for “TTGGTGGGTGGCGCGGTGGCCGGACCTGGGGTGGTGGGCGCGGAGTCACCTAGTGCAG”, 15900 fluorescence intensity (a.u.); as for “CTAAATGTTTAACGCCGTTGACTTTTTAAAACATATTTGACGGAGTCACCTAGTGCAG”, 13400 fluorescence intensity (a.u.).

Source of the values: publication PMC7819943, “Rice protein-binding microarrays: a tool to detect cis-acting elements near promoter regions in rice”.
